{"source": "PubChem BioAssay (NCATS)", "note": "Inconclusive results are not listed. Activity calls are given as the source filed them. The call rests on the fitted dose curve; in most records, active means well fitted inhibition curve with a large enough effect; inconclusive means small, poorly fitted or top-dose-only effect; inactive means flat fitted curve, though single readings scatter. Potency means the concentration at half of the fitted maximal effect.", "data": [{"tested_on": "Dd2", "test": "qHTS profiling for inhibitors of Plasmodium falciparum proliferation (AID 504749); further: nearly all actives have a fitted effect of over 60% in size;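 on activity, negative = inhibition: 0% = DMSO vehicle and full inhibition = artemisinin control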", "details": "P. falciparum in erythrocytes, SYBR Green DNA, 72 h; series mostly up to 28.7 µM; activity, negative = inhibition: at the top concentration", "summary_of_the_method": "(§1)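 Infected RBCs, 0.3% parasitemia/2.5% Hct final; cpd 72 h, 37 C, 5% CO2; lysis buffer with saponin/triton/SYBR Green I, o/n RT dark; FI 485/535; norm. to artemisinin (0.29 uM) and DMSO.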", "values": [{"smiles": "Nc1c2c(nc3ccccc13)CCCC2", "activity, negative = inhibition": "-26.3% (inactive)"}, {"smiles": "CCC1(c2ccccc2)C(=O)NCNC1=O", "activity, negative = inhibition": "5.96% (inactive)"}, {"smiles": "O=C(Nc1ccc([N+](=O)[O-])cc1Cl)c1cc(Cl)ccc1O", "Potency": "0.891 µM (active)"}, {"smiles": "NC12CC3CC(CC(C3)C1)C2", "activity, negative = inhibition": "3.57% (inactive)"}, {"smiles": "CCCCc1oc2ccccc2c1C(=O)c1cc(I)c(OCCN(CC)CC)c(I)c1", "Potency": "11.2 µM (active)"}, {"smiles": "OCCN1CCN(CCCN2c3ccccc3Sc3ccc(C(F)(F)F)cc32)CC1", "Potency": "11.2 µM (active)"}, {"smiles": "Cc1cc(C(C)(C)C)cc(C)c1CC1=NCCN1", "activity, negative = inhibition": "-25.1% [at 12.8 µM] (inactive)"}, {"smiles": "Clc1ccc(C(c2ccccc2Cl)C(Cl)Cl)cc1", "note": "(stereo not drawn)", "activity, negative = inhibition": "-5.44% (inactive)"}, {"smiles": "COc1cc2c(c(OC)c1OC)-c1ccc(OC)c(=O)cc1[C@@H](NC(C)=O)CC2", "activity, negative = inhibition": "-8.57% (inactive)"}, {"smiles": "Cn1c(=O)c2[nH]cnc2n(C)c1=O", "activity, negative = inhibition": "-2.14% (inactive)"}, {"smiles": "Cc1cn([C@H]2C[C@H](N=[N+]=[N-])[C@@H](CO)O2)c(=O)[nH]c1=O", "activity, negative = inhibition": "7.35% (inactive)"}, {"smiles": "CC#C[C@]1(O)CC[C@H]2[C@@H]3CCC4=CC(=O)CCC4=C3[C@@H](c3ccc(N(C)C)cc3)C[C@@]21C", "Potency": "12.6 µM (active)"}, {"smiles": "CCOC(=O)Nc1ccc(NCc2ccc(F)cc2)nc1N", "Potency": "12.6 µM (active)"}, {"smiles": "CCOC(=O)c1ncn2c1CN(C)C(=O)c1cc(F)ccc1-2", "activity, negative = inhibition": "-2.92% (inactive)"}, {"smiles": "O=C1c2c(O)ccc(O)c2C(=O)c2c(NCCNCCO)ccc(NCCNCCO)c21", "Potency": "1.58 µM (active)"}, {"smiles": "CC1(CN2CCC(n3c(=O)[nH]c4ccccc43)CC2)OCc2ccccc2-n2cccc21", "note": "(stereo not drawn)", "Potency": "11.2 µM (active)"}, {"smiles": "COc1ccccc1N1CCN(CC(O)COc2cccc3ccccc23)CC1", "note": "(stereo not drawn)", "activity, negative = inhibition": "-15.8% (inactive)"}, {"smiles": "CN1CCN2c3ccccc3Cc3ccccc3C2C1", "note": "(stereo not drawn)", "activity, negative = inhibition": "12% (inactive)"}, {"smiles": "O=C(c1ccc(OCCN2CCCCC2)cc1)c1c(-c2ccc(O)cc2)sc2cc(O)ccc12", "Potency": "14.1 µM (active)"}, {"smiles": "COc1ccccc1OCC(O)CN1CCN(CC(=O)Nc2c(C)cccc2C)CC1", "note": "(stereo not drawn)", "activity, negative = inhibition": "5.03% (inactive)"}]}, {"tested_on": "ECU", "test": "qHTS profiling for inhibitors of Plasmodium falciparum proliferation (AID 504749)", "details": "P. falciparum in erythrocytes, SYBR Green DNA, 72 h; series mostly up to 28.7 µM; activity, negative = inhibition: at the top concentration", "summary_of_the_method": "as §1", "values": [{"smiles": "COc1ccc(CCN(C)CCCC(C#N)(c2ccc(OC)c(OC)c2)C(C)C)cc1OC", "note": "(stereo not drawn)", "activity, negative = inhibition": "-0.636% (inactive)"}, {"smiles": "Nc1c2c(nc3ccccc13)CCCC2", "activity, negative = inhibition": "-27.5% (inactive)"}, {"smiles": "CCC1(c2ccccc2)C(=O)NCNC1=O", "activity, negative = inhibition": "-3.17% (inactive)"}, {"smiles": "O=C(Nc1ccc([N+](=O)[O-])cc1Cl)c1cc(Cl)ccc1O", "Potency": "1 µM (active)"}, {"smiles": "NC12CC3CC(CC(C3)C1)C2", "activity, negative = inhibition": "2% (inactive)"}, {"smiles": "CCCCc1oc2ccccc2c1C(=O)c1cc(I)c(OCCN(CC)CC)c(I)c1", "Potency": "8.91 µM (active)"}, {"smiles": "OCCN1CCN(CCCN2c3ccccc3Sc3ccc(C(F)(F)F)cc32)CC1", "Potency": "6.31 µM (active)"}, {"smiles": "Cc1cc(C(C)(C)C)cc(C)c1CC1=NCCN1", "activity, negative = inhibition": "-7.23% [at 12.8 µM] (inactive)"}, {"smiles": "CC(CCc1ccc(O)cc1)NCCc1ccc(O)c(O)c1", "note": "(stereo not drawn)", "activity, negative = inhibition": "1.91% (inactive)"}, {"smiles": "Clc1ccc(C(c2ccccc2Cl)C(Cl)Cl)cc1", "note": "(stereo not drawn)", "activity, negative = inhibition": "-13.9% (inactive)"}, {"smiles": "COc1cc2c(c(OC)c1OC)-c1ccc(OC)c(=O)cc1[C@@H](NC(C)=O)CC2", "activity, negative = inhibition": "1.59% (inactive)"}, {"smiles": "Cn1c(=O)c2[nH]cnc2n(C)c1=O", "activity, negative = inhibition": "6.2% (inactive)"}, {"smiles": "CN(C)CCOC(c1ccccc1)c1ccccc1", "activity, negative = inhibition": "8.15% (inactive)"}, {"smiles": "Cc1cn([C@H]2C[C@H](N=[N+]=[N-])[C@@H](CO)O2)c(=O)[nH]c1=O", "activity, negative = inhibition": "2.2% (inactive)"}, {"smiles": "CC#C[C@]1(O)CC[C@H]2[C@@H]3CCC4=CC(=O)CCC4=C3[C@@H](c3ccc(N(C)C)cc3)C[C@@]21C", "Potency": "8.91 µM (active)"}, {"smiles": "COc1ccccc1OCCNCC(O)COc1cccc2[nH]c3ccccc3c12", "note": "(stereo not drawn)", "Potency": "10 µM (active)"}, {"smiles": "CCOC(=O)Nc1ccc(NCc2ccc(F)cc2)nc1N", "Potency": "11.2 µM (active)"}, {"smiles": "CN(C)CCC=C1c2ccccc2C=Cc2ccccc21", "activity, negative = inhibition": "-29.8% (inactive)"}, {"smiles": "CCOC(=O)c1ncn2c1CN(C)C(=O)c1cc(F)ccc1-2", "activity, negative = inhibition": "0.412% (inactive)"}, {"smiles": "CNCCCC12CCC(c3ccccc31)c1ccccc12", "activity, negative = inhibition": "-23.8% (inactive)"}, {"smiles": "CN1CCC(=C2c3ccccc3C=Cc3ccccc32)CC1", "activity, negative = inhibition": "2.22% (inactive)"}, {"smiles": "CC1(CN2CCC(n3c(=O)[nH]c4ccccc43)CC2)OCc2ccccc2-n2cccc21", "note": "(stereo not drawn)", "Potency": "10 µM (active)"}, {"smiles": "COc1ccccc1N1CCN(CC(O)COc2cccc3ccccc23)CC1", "note": "(stereo not drawn)", "activity, negative = inhibition": "-1.06% (inactive)"}, {"smiles": "CN1CCN2c3ccccc3Cc3ccccc3C2C1", "note": "(stereo not drawn)", "activity, negative = inhibition": "0.603% (inactive)"}, {"smiles": "CN(Cc1cnc2nc(N)nc(N)c2n1)c1ccc(C(=O)N[C@@H](CCC(=O)O)C(=O)O)cc1", "Potency": "0.112 µM (active)"}, {"smiles": "COc1ccccc1OCC(O)CN1CCN(CC(=O)Nc2c(C)cccc2C)CC1", "note": "(stereo not drawn)", "activity, negative = inhibition": "3.56% (inactive)"}]}, {"tested_on": "FAB9", "test": "qHTS profiling for inhibitors of Plasmodium falciparum proliferation (AID 504749)", "details": "P. falciparum in erythrocytes, SYBR Green DNA, 72 h; series mostly up to 28.7 µM; activity, negative = inhibition: at the top concentration", "summary_of_the_method": "as §1", "values": [{"smiles": "COc1ccc(CCN(C)CCCC(C#N)(c2ccc(OC)c(OC)c2)C(C)C)cc1OC", "note": "(stereo not drawn)", "activity, negative = inhibition": "12.2% (inactive)"}, {"smiles": "Nc1c2c(nc3ccccc13)CCCC2", "activity, negative = inhibition": "-4.16% (inactive)"}, {"smiles": "CCC1(c2ccccc2)C(=O)NCNC1=O", "activity, negative = inhibition": "1.86% (inactive)"}, {"smiles": "O=C(Nc1ccc([N+](=O)[O-])cc1Cl)c1cc(Cl)ccc1O", "activity, negative = inhibition": "-22.2% (inactive)"}, {"smiles": "NC12CC3CC(CC(C3)C1)C2", "activity, negative = inhibition": "1.93% (inactive)"}, {"smiles": "Cc1cc(C(C)(C)C)cc(C)c1CC1=NCCN1", "activity, negative = inhibition": "2.59% [at 12.8 µM] (inactive)"}, {"smiles": "CC(CCc1ccc(O)cc1)NCCc1ccc(O)c(O)c1", "note": "(stereo not drawn)", "activity, negative = inhibition": "-2.32% (inactive)"}, {"smiles": "Clc1ccc2c(c1)C(N1CCNCC1)=Nc1ccccc1O2", "activity, negative = inhibition": "-10.3% (inactive)"}, {"smiles": "CN(C)CCCN1c2ccccc2CCc2ccc(Cl)cc21", "activity, negative = inhibition": "-29.3% (inactive)"}, {"smiles": "CC(COc1ccccc1)N(CCCl)Cc1ccccc1", "note": "(stereo not drawn)", "activity, negative = inhibition": "6.03% (inactive)"}, {"smiles": "Clc1ccc(C(c2ccccc2Cl)C(Cl)Cl)cc1", "note": "(stereo not drawn)", "activity, negative = inhibition": "2.95% (inactive)"}, {"smiles": "COc1cc2c(c(OC)c1OC)-c1ccc(OC)c(=O)cc1[C@@H](NC(C)=O)CC2", "activity, negative = inhibition": "12.4% (inactive)"}, {"smiles": "Cn1c(=O)c2[nH]cnc2n(C)c1=O", "activity, negative = inhibition": "0.825% (inactive)"}, {"smiles": "CN(C)CCOC(c1ccccc1)c1ccccc1", "activity, negative = inhibition": "-0.31% (inactive)"}, {"smiles": "Cc1cn([C@H]2C[C@H](N=[N+]=[N-])[C@@H](CO)O2)c(=O)[nH]c1=O", "activity, negative = inhibition": "8.94% (inactive)"}, {"smiles": "O=c1[nH]cc(F)c(=O)[nH]1", "activity, negative = inhibition": "-19.7% (inactive)"}, {"smiles": "COc1ccccc1OCCNCC(O)COc1cccc2[nH]c3ccccc3c12", "note": "(stereo not drawn)", "activity, negative = inhibition": "-1.9% (inactive)"}, {"smiles": "CN(C)CCC=C1c2ccccc2C=Cc2ccccc21", "activity, negative = inhibition": "3.26% (inactive)"}, {"smiles": "CCOC(=O)c1ncn2c1CN(C)C(=O)c1cc(F)ccc1-2", "activity, negative = inhibition": "0.153% (inactive)"}, {"smiles": "CC(C)NCC(O)COc1ccc(CCOCC2CC2)cc1", "note": "(stereo not drawn)", "activity, negative = inhibition": "2.49% (inactive)"}, {"smiles": "CNCCCC12CCC(c3ccccc31)c1ccccc12", "activity, negative = inhibition": "-6.2% (inactive)"}, {"smiles": "CN1CCC(=C2c3ccccc3C=Cc3ccccc32)CC1", "activity, negative = inhibition": "5.15% (inactive)"}, {"smiles": "CC1(CN2CCC(n3c(=O)[nH]c4ccccc43)CC2)OCc2ccccc2-n2cccc21", "note": "(stereo not drawn)", "activity, negative = inhibition": "-3.72% (inactive)"}, {"smiles": "COc1ccccc1N1CCN(CC(O)COc2cccc3ccccc23)CC1", "note": "(stereo not drawn)", "activity, negative = inhibition": "5.35% (inactive)"}, {"smiles": "CN1CCN2c3ccccc3Cc3ccccc3C2C1", "note": "(stereo not drawn)", "activity, negative = inhibition": "11.1% (inactive)"}, {"smiles": "CN(Cc1cnc2nc(N)nc(N)c2n1)c1ccc(C(=O)N[C@@H](CCC(=O)O)C(=O)O)cc1", "Potency": "0.0316 µM (active)"}, {"smiles": "COc1ccccc1OCC(O)CN1CCN(CC(=O)Nc2c(C)cccc2C)CC1", "note": "(stereo not drawn)", "activity, negative = inhibition": "7.66% (inactive)"}]}]}
